From PubChem BioAssay (Tox21) come the findings set out here.

Results filed as inconclusive are left out. Entries that show only a call come without a potency. Unmarked numbers belong to inactive results. Calls of active or inactive are those of the source. Calls follow the shape of the dose curve; as a rule, active = well fitted cell-killing curve with a large enough effect in the repeat runs; inconclusive = weak or mixed curves, or effect the other way; inactive = no such curve, though single readings can be large or run the other way.

A short description of this assay: qHTS assay to identify small molecule agonists of the estrogen receptor alpha (ER-alpha) signaling pathway in the presence of an antagonist - cell viability counter screen (AID 1259386). Also: nearly all actives have a fitted effect of over 30% in size. Conditions: VM7Luc4E2 viability, CellTiter-Fluor fluorescence, 22 h; series mostly up to 92.4 µM. The text has this: National Center for Advancing Translational Sciences [NCATS]
NIH Chemical Genomics Center [NCGC]
U.S. Environmental Protection Agency [EPA]
National Institutes of Environmental Health Sciences [NIEHS]
National Toxicology Program [NTP]
U.S. Food and Drug Administration [FDA]
Estrogen receptor (ER), a member of nuclear hormone receptor plays an important role in development, metabolic homeostasis and reproduction. Two subtypes of ER, ER-alpha and ER-beta, have similar expression patterns with some uniqueness in both types. Endocrine disrupting chemicals (EDCs) and their interactions with steroid hormone receptors like ER causes disruption of normal endocrine function. Therefore, it is important to understand the effect of environmental chemicals in ER signaling pathway. For identifying ER agonists, VM7Luc4E2 cell line has been used in the current assay.
VM7Luc4E2 cell line (provided by Denison MS, University of California) endogenously expresses full-length ER-alpha and is stably transfected with a plasmid containing four estrogen responsive elements (ERE) upstream of a luciferase reporter gene. This current screening for measuring luciferase reporter gene activity using VM7Luc4E2 cells against Tox21 10K library collection is a confirmation study on agonist mode screening in presence of ER-antagonist (ICI-182,780) at 10.0nM final concentration. The cytotoxicity of the compounds was tested in parallel by measuring the cell viability using CellTiter-Fluor assay system (Promega, Madison, WI) in the same wells.
Tox21 Assay Protocol Summary:
VM7Luc4E2 cells were cultured in phenol red free assay medium containing 10% charcoal stripped FBS for 5 days prior to the assay. The cells were dispensed at 4,000 cells in 4uL of assay medium per well into white wall/solid-bottom 1536-well plates (Corning Life Sciences, Corning, NY) using a Multidrop Combi (Thermo Fisher Scientific Inc., Waltham, MA) dispenser. After the assay plates were incubated at 37C and 5% CO2 for 24hr, 1uL of 10.0nM (final concentration) ICI-182,780 or assay buffer was added using two separate tips of Flying Reagent Dispenser (FRD, Aurora Discovery, San Diego, CA). Then 23nL of compounds dissolved in DMSO at 15 concentrations and positive controls or DMSO only was transferred to the assay plates by a Pintool station (Wako, San Diego, CA). The assay plates were incubated at 37C and 5% CO2 for 22hr. After 21hr incubation at 37C, 1uL/well CellTiter-Fluor reagent (Promega Corporation, Madison, WI) was added to each well using FRD and after 1hr incubation at 37C and 5% CO2, the fluorescence signal was measured on ViewLux plate reader (PerkinElmer, Shelton, CT).
On the technique in general: Quantitative high-throughput screening tests each substance at several concentrations.
As for `OCCSCSCCO`, the Potency result was “inactive”.
The same measure, in the same setting: the entry for `CC(C=O)Cc1ccc2c(c1)OCO2` (stereo not given) is “inactive”; for `ClC(Cl)(Cl)C(Cl)(Cl)Cl` it is “inactive”; for `COC(=O)COc1ccc(Cl)cc1Cl` it is “inactive”.
Still for that read-out and setting: the entry for `CCOC(=O)/C=C(C)/C=C/C[C@@H](C)CCCC(C)C` is “inactive”; for `CCCCc1c(C)nc(NCC)[nH]c1=O` it is “inactive”; for `CCCCc1ccc(O)cc1` it is “inactive”.
For `Nc1cnn(-c2ccccc2)c(=O)c1Cl`, the Potency result is “inactive”.
With `COc1ccc(C(=O)N2CCCC2=O)cc1`, the Potency result was “inactive”.
As to `Cc1cc(C)nc(Nc2ccccc2)n1`, the Potency entry is “inactive”.
As for `CCCCCCBr`, the Potency result is “inactive”.
Take `CCCCOP(=O)(O)OCCCC`: the Potency result is “inactive”.
As to `CCCSC(=O)Cl`, the Potency entry is “inactive”.
The same measure, in the same setting: then `C#C[C@]1(O)C=C[C@H]2[C@@H]3CCC4=CC(=O)CC[C@@H]4[C@H]3CC[C@@]21CC`, with “inactive”; and `CCCSP(=O)(OCC)Oc1ccc(Br)cc1Cl` (stereo not given), with “inactive”; and `O=C(N[C@H]1CN2CCC1CC2)c1cc2ccoc2cn1`, with “inactive”.
For the molecule `N#CC(Cl)(Cl)Cl`, the Potency result is “inactive”.
With `O=C(O)c1ccc2[nH]cc(CCCCN3CC=C(c4ccccc4)CC3)c2c1`, the Potency result was “inactive”.
As for `O=C(CCCN1CCC(n2c(=O)[nH]c3ccccc32)CC1)c1ccc(F)cc1`, the Potency result is “inactive”.
For `NC(=S)C(N)=S`, the Potency entry is “inactive”.
`CC1=NNC(=O)N(/N=C/c2cccnc2)C1`: the Potency result is “inactive”.
Same read-out and setting: then `OC(c1ccc(F)cc1)(c1cncnc1)c1ccccc1Cl` (stereo not given), with “inactive”; and `COC(=O)C1=CCCN(C)C1`, with “inactive”; and `COP(=S)(OC)Oc1ccc(S(N)(=O)=O)cc1`, with “inactive”.
As to `O=C1c2ccccc2C(=O)c2ccccc21`, the activity change, negative = cytotoxicity was 2.11% [at 19 µM].
Take `Cc1cccc(C#N)c1`: the Potency result is “inactive”.
On to `O=C(Cc1ccccc1)OCc1ccccc1`, for which the Potency entry is “inactive”.
`O=c1oc2ccccc2c(O)c1C1CCCc2ccccc21` (stereo not given): the Potency result was “inactive”.
With `O=[N+]([O-])c1ccc2c3c(cccc13)CC2`, the Potency result is “inactive”.
For `OC(Cn1cncn1)(c1ccc(F)cc1)c1ccccc1F` (stereo not given), the Potency entry was “inactive”.
As for `CC1=C(C(=O)O)N2C(=O)[C@@H](N)[C@H]2SC1`, the activity change, negative = cytotoxicity was 2.04% [at 19 µM].
For the molecule `O=C(CCN1CC1)OCC(CO)(COC(=O)CCN1CC1)COC(=O)CCN1CC1`, the Potency result was “inactive”.
As to `CCC(C)(C)c1cc(-n2nc3ccccc3n2)c(O)c(C(C)(C)CC)c1`, the Potency entry is “inactive”.
For the molecule `O=P(O)(Oc1ccccc1)Oc1ccccc1`, the Potency result was “inactive”.
Regarding `C=CC1CC=CCC1` (stereo not given), the Potency result was “inactive”.
As to `CCc1cc2c(s1)-n1c(C)nnc1CN=C2c1ccccc1Cl`, the Potency entry is “inactive”.
With `COP(=S)(OC)Oc1c(Cl)cc(C)cc1Cl`, the Potency result was “inactive”.
For `CC(C)CP(=S)(S)CC(C)C`, the Potency entry was “inactive”.
Take `CC(=O)C(Cl)Cl`: the Potency entry is “inactive”.
Regarding `CNC(=O)Oc1ccccc1C1OCCO1`, the Potency result was “inactive”.
